Measured values from PubChem BioAssay AID588591 (National Center for Advancing Translational Sciences (NCATS), 2011).
Screen size: about 390,000 compounds; about 4,700 (1.2%) were called active. Where a call stands in place of a potency, no number is given. Roughly 4% stayed inconclusive and do not appear here. The sample holds actives, similar compounds and a random draw of the others, so the mix is not that of the screen. Calls follow the shape of the dose curve; as a rule, active = well fitted inhibition curve with a large enough effect; inconclusive = small, poorly fitted or top-dose-only effect, or another doubt; inactive = no such curve, though single readings can be large or run the other way.

molecular target: DNA polymerase eta (Homo sapiens) (UniProt Q9Y253); assay: qHTS for Inhibitors of Polymerase Eta; settings: recombinant Pol eta, fluorescent DNA replication assay; series mostly up to 114 µM
Summary of the method: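 Fluorescent replication assay: 50 nM final substrate added after a 15 min room-temperature compound preincubation with 10 nM enzyme. Signal taken at 0 min and again at 10 min.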
Potency is read from the fitted curve at half-maximal effect.

Chain of DNA polymerase eta (Homo sapiens) (Q9Y253 whole entry, looked up): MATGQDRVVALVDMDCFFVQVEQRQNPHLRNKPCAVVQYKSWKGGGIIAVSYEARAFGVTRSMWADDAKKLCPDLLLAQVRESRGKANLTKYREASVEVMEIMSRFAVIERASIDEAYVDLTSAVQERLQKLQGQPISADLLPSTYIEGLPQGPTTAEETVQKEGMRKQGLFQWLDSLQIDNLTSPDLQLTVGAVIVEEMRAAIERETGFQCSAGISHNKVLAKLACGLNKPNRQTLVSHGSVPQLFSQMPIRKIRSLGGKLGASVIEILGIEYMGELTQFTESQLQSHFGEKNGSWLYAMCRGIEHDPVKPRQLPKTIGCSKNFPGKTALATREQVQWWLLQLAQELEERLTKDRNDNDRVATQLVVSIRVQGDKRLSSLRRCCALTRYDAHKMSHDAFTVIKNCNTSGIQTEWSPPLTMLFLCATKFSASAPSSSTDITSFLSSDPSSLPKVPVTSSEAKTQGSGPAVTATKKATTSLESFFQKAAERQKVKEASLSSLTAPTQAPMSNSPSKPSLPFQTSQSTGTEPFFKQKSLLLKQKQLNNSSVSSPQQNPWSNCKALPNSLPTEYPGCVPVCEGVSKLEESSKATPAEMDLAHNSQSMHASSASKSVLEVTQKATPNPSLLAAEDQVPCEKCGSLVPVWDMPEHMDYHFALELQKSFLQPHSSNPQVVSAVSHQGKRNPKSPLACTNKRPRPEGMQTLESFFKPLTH

| Compound | Potency |
| --- | --- |
| COC(=O)c1ccccc1NC(=O)C(Cc1ccccc1)N1Cc2ccccc2C1=O (stereo not drawn) | inactive |
| O=C(NCCc1ccc(Cl)cc1)c1ccc2c(c1)N(Cc1ccc(F)cc1)C(=O)CS2 | inactive |
| OC[C@H]1O[C@@H](n2cnc3c(N[C@H]4CC5CCC4C5)ncnc32)[C@H](O)[C@@H]1O (stereo partly drawn) | inactive |
| CCOC(=O)c1ccc(NC(=O)Cn2c(=O)cc(C)c3c(C)nn(-c4cccc(F)c4)c32)cc1 | inactive |
| COc1ccccc1CNC(=O)CCCCn1c(=O)c2ccccc2n(CC(=O)Nc2cc(Cl)ccc2C)c1=O | inactive |
| N#Cc1ccc(OCC(=O)Nc2nc(-c3ccccn3)cs2)cc1 | 22.4 µM (active) |
| CCn1c2ccccc2c2nnc(N3CCN(c4cc(C)ccc4C)CC3)nc21 | inactive |
| COc1ccc(OC)c(-c2nc(C(N)=O)c3c(n2)n(-c2ccc4c(c2)OCO4)c(=O)n3C)c1 | inactive |
| COc1cc(Cl)ccc1Nc1ncc(C(=O)N2CCN(c3ccccc3OC)CC2)c2ccccc12 | inactive |
| COc1ccc(CNc2nc(-c3ccc(Cl)cc3)nn2C(=O)c2ccccc2)cc1 | inactive |
| CN(CCOc1ccccc1)C(=O)c1cc(-c2ccco2)nc2ccccc12 | 25.1 µM (active) |
| Cc1ccc(Nc2c(-c3ccc(C)cc3)nc3cnccn23)cc1 | inactive |
| CCc1nn(CC(=O)N2CCN(CC)CC2)c(=O)c2cccn12 | inactive |
| COc1cc(CN2CC(C)CC(C)C2)cc([N+](=O)[O-])c1O (stereo not drawn) | inactive |
| Cc1ccc(OCC(=O)OCc2cc(=O)n3nc(C4CC4)sc3n2)cc1 | inactive |
| CCOc1ccccc1/C=c1\sc2nc(-c3ccco3)nn2c1=O | 7.94 µM (active) |
| Cc1ccc(C)c(N2CCN(C(c3ccccc3)c3nnc(-c4ccccc4)o3)CC2)c1 (stereo not drawn) | inactive |
| CCOc1cc(C2c3c(-c4ccc(Br)cc4)n[nH]c3C(=O)N2c2ccc(Cl)cc2)ccc1O (stereo not drawn) | inactive |
| CCOc1ccccc1C1NC(=O)NC(C)=C1C(=O)OCc1ccco1 (stereo not drawn) | inactive |
| O=C(O)c1ccc(COc2c(F)c(F)cc(F)c2F)o1 | 44.7 µM (active) |
| O=C(c1ccc(Cl)cc1)n1nc(-c2cccnc2)nc1NCc1ccc(F)cc1 | inactive |
| O=C(OCC(=O)c1cccs1)c1ccc([N+](=O)[O-])o1 | inactive |
| CC1CCN(S(=O)(=O)c2ccc3c(ccn3CCC(=O)NCc3ccc(N(C)C)cc3)c2)CC1 | inactive |
| CCOc1ccccc1CNC(=O)C1CCCN(S(=O)(=O)c2ccc3c(ccn3C)c2)C1 (stereo not drawn) | inactive |
| O=C(CCNC(=O)c1ccc([N+](=O)[O-])cc1)Nc1ccccc1N1CCOCC1 | inactive |
| O=C(CCc1nc(CN2CCN(S(=O)(=O)c3ccc(F)cc3)CC2)no1)N1CCCCC1 | inactive |
| Cc1ccc(-c2nnc(Nc3cccc(Br)c3)c3ccccc23)cc1S(=O)(=O)NCC1CCCO1 (stereo not drawn) | inactive |
| C=CCOC(=O)C1=C(C)NC(SCC(=O)OCC)=C(C#N)C1c1ccc(C)cc1 (stereo not drawn) | 17.8 µM (active) |
